Each structure is given as a SMILES string.

The assay has as its system DRIVER-selected RNA biosensor (aptazyme) pool. The assay is described as follows: maximum fold change of ribozyme cleavage across biosensor pool versus no-compound control; higher = stronger biosensor response (ligand inhibits cleavage). Particulars: 10 µM. An outline of the steps:
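Values are the maximum fold change of cleavage over all biosensors in a CleaveSeq assay, defined as the cleaved:uncleaved read-fraction ratio against a no-compound condition after correction with reference sequences. The 1,730 array-resynthesized ribozyme biosensors were T7-transcribed for 15–30 min at 37°C with 9 mM rNTPs and a single compound at 10 µM final, then reverse-transcribed at 50°C. Read counts came from Illumina sequencing of PCR-barcoded cleaved and uncleaved products.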
`COc1ccc(CCNC(=O)c2nnc(Cc3ccc(Cl)cc3Cl)o2)cc1OC` showed a maximum fold change of 2.09.

Molecule `O=C(NCc1cccc(Cl)c1)c1cnc2ccccn2c1=O` had a maximum fold change of 7.03.

On to `CC(C)c1ccc(C2c3c(-c4ccccc4O)n[nH]c3C(=O)N2CCCO)cc1` (stereo unspecified), for which the maximum fold change came out at 2.85.

`Cc1ccc(-c2noc(CCC(=O)N3CCN(Cc4ccccc4)CC3)n2)cc1` had a maximum fold change of 3.6.

The molecule `Cc1oc(-c2ccccc2F)nc1CS(=O)(=O)CC(=O)N1CCC(Cc2ccccc2)CC1` displayed a maximum fold change of 4.04.

Turning to `CCCN(CCC)CCCNS(=O)(=O)c1ccc(OCC)c2ncccc12`, the maximum fold change turned out to be 2.96.

For `Cc1c(C(=O)Nc2ccncc2)sc2nc(-c3ccccc3)cn12`, the maximum fold change is 3.12.

For `Cn1c(=O)c2c(-c3ccc(Cl)cc3)n(C3CCCCC3)cc2n(C)c1=O`, the maximum fold change came out at 2.62.

The molecule `Cc1cc(C)cc(-n2c(C)cc(/C=C3\C(=N)N4N=C(N5CCOCC5)SC4=NC3=O)c2C)c1` came in with a maximum fold change of 4.19.

`CC(C)NC(=O)C1(c2ccccc2)CCCC1`: the maximum fold change turned out to be 2.11.

In turn, `O=C(NCc1ccco1)c1ccccc1Br` showed a maximum fold change of 2.5.

Molecule `CCOC(=O)N1CCN(c2cnn(-c3nc4ccccc4s3)c(=O)c2Cl)CC1` showed a maximum fold change of 3.21.

In the case of `O=C(NC1CCN(Cc2ccccc2)CC1)c1cc2c(=O)oc3ccccc3c2s1`, the maximum fold change came to 7.21.

Take `Cc1cc2cc(CNC(=O)C3CCCC3)ccc2[nH]1`: the maximum fold change is 5.24.

For `Cc1ccc2nc(/C(C#N)=C\c3ccc[nH]3)[nH]c2c1`, the maximum fold change was found to be 4.98.

`COCCNC(=O)/C(C#N)=C/c1c(Oc2ccccc2Cl)nc2ccccn2c1=O` had a maximum fold change of 2.74.

`CN1C(=O)c2ccccc2C(C(=O)O)C1c1c[nH]c2ccccc12` (stereo unspecified): the maximum fold change came to 2.39.

In turn, `CCOc1ccc(CCNC2=NS(=O)(=O)C(c3ccc(C)cc3)=C2C)cc1OCC` gave a maximum fold change of 3.71.

In turn, `CCOCCCNC(=O)c1cc(C)nn1-c1ccccc1` came in with a maximum fold change of 2.81.

With `Cc1ccc2c(CNC3CCC(C)CC3)c(C(=O)O)n(Cc3ccccc3F)c2c1` (stereo unspecified), the maximum fold change worked out at 2.5.

`CCOC(=O)c1cnc2c(C)cc(Cl)cc2c1NCCCO` yielded a maximum fold change of 9.37.

The molecule `COCCN1C(=O)c2ccccc2C(C(=O)N2CCC(C)CC2)C1c1cn(C)c2ccccc12` (stereo unspecified) returned a maximum fold change of 4.72.

`CC(NC(=O)C1CCC(CNS(=O)(=O)c2ccccc2)CC1)c1ccccc1` (stereo unspecified): the maximum fold change is 2.1.

Consider `COc1ccc(C(=O)/C=C2\Nc3ccc(C(=O)NCc4cccc(OC)c4)cc3NC2=O)cc1`, for which the maximum fold change stood at 7.89.

On to `COc1cccc(-c2cc(C(=O)NC3CCCc4ccccc43)[nH]n2)c1` (stereo unspecified), for which the maximum fold change was 1.96.

The molecule `Cc1ccccc1-c1nc(CS(=O)(=O)CC(=O)NC2CCCCC2C)c(C)o1` (stereo unspecified) registered a maximum fold change of 2.07.

`COc1ccc(S(=O)(=O)N2CCCN(CC(=O)C(C)(C)C)CC2)cc1` gave a maximum fold change of 2.33.

The molecule `CCOC(=O)c1c(NC(=O)COc2ccc(Cl)cc2Cl)sc2c1CCC2` had a maximum fold change of 3.01.

`COc1ccc(/C=C/C(=O)Nc2nc3ccc(S(C)(=O)=O)cc3s2)cc1Br` registered a maximum fold change of 3.76.

`N#C/C(=Cc1c(Oc2ccccc2Cl)nc2n(c1=O)cccc2)/c1nc2c([nH]1)cccc2` displayed a maximum fold change of 7.4.

`c1cncc(-c2nc3cc(Oc4ccc5[nH]c(-c6cccnc6)nc5c4)ccc3[nH]2)c1` yielded a maximum fold change of 12.5.
